These results are taken from the supplement of paper PMC13094657.

Counter-ions that a name gives are not always drawn. ± gives the standard deviation of the averaged measurements.

Assay [1] concerns MDA-MB-231. The assay can be described thus: cell viability relative to vehicle unstimulated control (fraction); higher = more viable cells. The following applies: pre-treatment time: 18 h then 24 h IFNg/TNF.
Assay [2] concerns MDA-MB-231. The assay can be described thus: kynurenine production, fold change vs DMSO IFNg/TNF control; higher = more kynurenine produced (less inhibition). Particulars: pre-treatment time: 18 h then 24 h IFNg/TNF. In outline:
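After trichloroacetic acid and p-dimethylaminobenzaldehyde treatment, supernatants were read at 492 nm, with 0–100 μM standards. These came from MDA-MB-231 cells (7 × 10^4/well, 96-well plates) pre-treated 18 h with natural products in 0.1% DMSO and then exposed 24 h to IFNγ (1 U/ml) and TNF (6.25 ng/ml) at 37°C. Values for kynurenine production are fold changes over same-plate cytokine-stimulated vehicle wells, averaged over duplicate plates in the first screening round.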
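Wherever cell viability relative to vehicle unstimulated control is given: viability of the cells left after supernatant collection, read with Deep Blue dye added for 4 h, as absorbance at 570 nm minus 600 nm.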

Regarding `C=C1[C@@H]2CCC3[C@@](CC[C@@H]4[C@H](C(=O)O)C[C@@H](O[C@@H]5O[C@H](CO)[C@@H](OS(=O)(=O)O)[C@H](OS(=O)(=O)O)[C@H]5OC(=O)CC(C)C)C[C@@]34C)(C2)[C@@H]1O` (stereo partly drawn) [Atractyloside (potassium salt)] (compound dose: 10 uM), the cell viability in the assay with MDA-MB-231 [1] was 0.797 ± 0.18. Moreover, the kynurenine production with MDA-MB-231 [2] was found to be 0.945 ± 0.02.
For the molecule `COc1cc2c(cc1OC)-c1c(OC)c(OC)cc3c1[C@H](C2)N(C)CC3` [(S)-Glaucine (Alkaloid purified from Papaver somniferum)], the cell viability with MDA-MB-231 [1] is 0.967 ± 0.013. For the same molecule, the kynurenine production in the assay with MDA-MB-231 [2] was found to be 0.905 ± 0.052.
`COc1cc2c(cc1OC)-c1c3c(cc4c1[C@H](C2)N(C)CC4)OCO3` [Dicentrine] (compound dose: 10 uM): the cell viability with MDA-MB-231 [1] stood at 0.83 ± 0.043. Besides, the kynurenine production in the assay on MDA-MB-231 [2] amounted to 0.432 ± 0.0093.
As to `COc1cc(C2OCC3C(c4cc(OC)c(O[C@@H]5O[C@H](CO)[C@@H](O)[C@H](O)[C@H]5O)c(OC)c4)OCC23)cc(OC)c1O[C@H]1O[C@@H](CO)[C@H](O)[C@@H](O)[C@@H]1O` (stereo partly drawn) [Eleutheroside E] (compound dose: 10 uM), the cell viability in the assay with MDA-MB-231 [1] was 0.947 ± 0.033. The kynurenine production in the assay on MDA-MB-231 [2] is 0.784 ± 0.071.
On to `CC(=O)OC(C)(C)/C=C/C(=O)[C@](C)(O)[C@H]1[C@H](O)C[C@@]2(C)[C@@H]3CC=C4[C@H](C[C@H](O)C(=O)C4(C)C)[C@]3(C)C(=O)C[C@]12C` [Cucurbitacin B] (compound dose: 10 uM), for which, in the assay with MDA-MB-231 [1], the cell viability was 0.396 ± 0.061. Moreover, the kynurenine production in the assay with MDA-MB-231 [2] came out at 0.189 ± 0.096.
In the case of `C=C1[C@H](OC(C)=O)[C@@H](OC(=O)c2ccccc2)[C@@H](OC(C)=O)C(C)(C)[C@H]2O[C@](O)([C@@H](C)C2=O)[C@@]2(OC(C)=O)C[C@H](C)[C@H](OC(C)=O)[C@@H]2[C@H]1OC(C)=O` [Kansuinine A] (compound dose: 10 uM), the cell viability in the assay on MDA-MB-231 [1] is 0.934 ± 0.028. Besides, the kynurenine production with MDA-MB-231 [2] was 0.709 ± 0.031.
On to `C=C[C@H]1[C@H](O[C@@H]2O[C@H](CO)[C@@H](O)[C@H](O)[C@H]2O)OC=C2C(=O)OCC[C@H]21` [Sweroside] (compound dose: 10 uM), for which the cell viability in the assay with MDA-MB-231 [1] was 0.996 ± 0.063. The kynurenine production in the assay with MDA-MB-231 [2] worked out at 0.832 ± 0.17.
On to `O=C1C=C2C=C[C@@H]3C[C@@]2(O1)[C@H]1CCCCN31` [Securinine] (compound dose: 10 uM), for which, in the assay with MDA-MB-231 [1], the cell viability was 0.89. Besides, in the assay on MDA-MB-231 [2], the kynurenine production was 0.213 ± 0.096.
Take `O=C(O)c1ccc(=O)[nH]c1` [6-hydroxynicotinic acid] (compound dose: 10 uM): the cell viability in the assay with MDA-MB-231 [1] amounted to 0.951 ± 0.036. For the same molecule, the kynurenine production in the assay on MDA-MB-231 [2] stood at 0.973 ± 0.098.
As for `O=C(O)c1ccc(=O)[nH]c1` [6-hydroxypyridine-3-carboxylic acid] (compound dose: 10 uM), in the assay on MDA-MB-231 [1], the cell viability came to 0.99 ± 0.039. In addition, the kynurenine production in the assay with MDA-MB-231 [2] is 0.821 ± 0.09.
In the same order, the values of `COc1cc(C(=O)O[C@H]2[C@@H]3C=CO[C@@H](O[C@@H]4O[C@H](CO)[C@@H](O)[C@H](O)[C@H]4O)[C@@H]3[C@@]3(CO)O[C@@H]23)ccc1O` [Picroside II] (compound dose: 10 uM) are 0.923 ± 0.039 and 0.919 ± 0.16.
As for `CC1=C2[C@H]3OC(=O)[C@@H](C)[C@@H]3CC[C@@]2(C)C=CC1=O` [Santonin] (compound dose: 10 uM), the cell viability with MDA-MB-231 [1] came to 0.9716 ± 0.0046. In addition, the kynurenine production in the assay on MDA-MB-231 [2] was 1.02 ± 0.023.
Regarding `O=C(/C=C/c1ccccc1)OC[C@H]1O[C@@H](O[C@@H]2OC=C[C@H]3[C@H](O)[C@@H]4O[C@]4(CO)[C@@H]23)[C@H](O)[C@@H](O)[C@@H]1O` [Picroside I] (compound dose: 10 uM), the cell viability in the assay on MDA-MB-231 [1] came to 0.9642 ± 0.0044. Further, the kynurenine production in the assay with MDA-MB-231 [2] is 0.923 ± 0.05.
Taken in the same sequence, the figures for `C[C@@H]1CC[C@@]2(OC1)O[C@H]1C[C@H]3[C@@H]4CC=C5C[C@@H](O[C@@H]6O[C@H](CO)[C@@H](O[C@@H]7O[C@@H](C)[C@H](O[C@@H]8O[C@@H](C)[C@H](O)[C@@H](O)[C@H]8O)[C@@H](O)[C@H]7O)[C@H](O)[C@H]6O[C@@H]6O[C@@H](C)[C@H](O)[C@@H](O)[C@H]6O)CC[C@]5(C)[C@H]4CC[C@]3(C)[C@H]1[C@@H]2C` [Formosanin C] (compound dose: 10 uM) were -0.00547 ± 0.0077 and 0.125 ± 0.075.
Take `CN1[C@@H]2CC(O)C[C@H]1[C@@H]1O[C@@H]12` (stereo partly drawn) [Scopine] (compound dose: 10 uM): the cell viability with MDA-MB-231 [1] was 1. Besides, the kynurenine production in the assay with MDA-MB-231 [2] was 0.798 ± 0.03.
As for `COc1cc(C[C@H]2C(=O)OC[C@@H]2Cc2ccc3c(c2)OCO3)cc(OC)c1OC` [Yatein] (compound dose: 10 uM), the cell viability in the assay on MDA-MB-231 [1] was determined as 0.9961 ± 0.0012. The kynurenine production in the assay with MDA-MB-231 [2] was 0.843 ± 0.035.
With `CC1=C[C@]23C(=O)[C@@H](C=C(COC(=O)c4ccccc4)[C@@H](O)[C@]2(O)[C@H]1OC(=O)c1ccccc1)[C@H]1[C@@H](C[C@H]3C)C1(C)C` [Ingenol 3,20-dibenzoate] (compound dose: 10 uM), the cell viability in the assay with MDA-MB-231 [1] amounted to 1.05 ± 0.061. The kynurenine production in the assay on MDA-MB-231 [2] came to 0.6413 ± 0.0018.
With `CCCC(=O)O[C@@H]1[C@@H](C)[C@@]2(O)[C@@H](C=C(CO)C[C@]3(O)C(=O)C(C)=C[C@@H]23)[C@@H]2C(C)(C)[C@]12OC(=O)CCC` [Phorbol 12,13-Dibutyrate] (compound dose: 10 uM), in the assay with MDA-MB-231 [1], the cell viability is 1.09 ± 0.072. In the assay on MDA-MB-231 [2], the kynurenine production amounted to 0.781 ± 0.034.
On to `CC1=C(O)C(=O)C=C2C1=CC=C1[C@@]2(C)CC[C@@]2(C)[C@@H]3C[C@](C)(C(=O)O)CC[C@]3(C)CC[C@]12C` [Tripterin] (compound dose: 10 uM), for which the cell viability in the assay with MDA-MB-231 [1] amounted to 0.0346 ± 0.01. The kynurenine production in the assay with MDA-MB-231 [2] was 0.119 ± 0.017.
